The sample as a whole holds a higher share of hits than the screen did.
TbPYK inhibitor: inhibitors of Trypanosoma brucei pyruvate kinase; hit rate 0.12% among 410,000; TbPYK enzyme, Kinase-Glo Plus ATP luminescence, 45 min; AID 624173; Q57TT1; Potency, µM (titrated, usually from 76.8 µM), without a hit: top-dose activity, negative = inhibition, actives largely listed as inhibitors; further: potency means the concentration at half of the fitted maximal effect; on the % scale 0 is the no-effect control and ±100 the full control effect; nearly all actives have a fitted effect of over 50% in size
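In this concentration-response screen, enzyme-free wells defined baseline while DMSO plates tracked drift. Each reaction combined TbPYK, substrate, compound and 130 uM ADP for 45 min at room temperature. Kinase-Glo Plus luminescence gave the signal.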
RE007 growth inh: less growth of the S. pombe RE007 Vpr strain | Potency, µM (series often up to 92.2 µM), for the others: top-dose activity change, negative = less growth, hits mostly inhibitors | S. pombe RE007 Vpr strain, BacTiter-Glo ATP luminescence, 24 h | AID 651644 | hit rate 0.21% among 360,000; active means well fitted falling curve with a large enough effect; further: potency means the concentration at half of the fitted maximal effect; on the % scale 0 is the no-effect control and ±100 the full control effect; nearly all actives have a fitted effect of over 50% in size
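Fission yeast RE007 carrying one integrated HIV-1 vpr copy, seeded at OD 0.01 in PMG+AL medium with 23 nL pinned compound. Grown 24 h at 30 degrees; viability read by BacTiter-Glo luminescence after 5 min.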
LmPK inh: inhibitors of Leishmania mexicana pyruvate kinase | AID 1721 | purified LmPK, Kinase-Glo ATP luminescence, 1 h | Q27686 | hit rate 0.37% among 290,000 | Potency, µM (series often up to 57.5 µM), inactives show top-dose activity change, negative = inhibition, hits mostly inhibitors; further: potency means the concentration at half of the fitted maximal effect; on the % scale 0 is the no-effect control and ±100 the full control effect
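0.1 nM LmPK, 0.5 mM PEP, 0.1 mM ADP; 50 mM imidazole pH 7.2, 7 mM MgCl2, 50 mM KCl; 1 h RT. Kinase-Glo luminescence readout, normalized to no-enzyme (full inhibition) and uninhibited wells.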
Shiga toxin inh: blocks Shiga toxin action in Vero cells | Vero cells, Shiga toxin protein synthesis inhibition reporter | inhibition, % at 38.7 µM | hit rate 9.2% among 290,000 | AID 2315; in the data active means inhibition mostly above about 28%, no sharp cut-off; inactive means mostly below about 43%; further: 0% is about no effect
Giardia FBPA inh: blocks Giardia fructose-bisphosphate aldolase activity. hit rate 0.71% among 290,000. Potency, µM (doses to about 59.6 µM), without a hit: top-dose activity, negative = inhibition, actives largely listed as inhibitors. purified Giardia FBPA; further: potency means the concentration at half of the fitted maximal effect; on the % scale 0 is the no-effect control and ±100 the full control effect; nearly all actives have a fitted effect of over 55% in size
Target sequence (A8B2U2 whole entry, looked up): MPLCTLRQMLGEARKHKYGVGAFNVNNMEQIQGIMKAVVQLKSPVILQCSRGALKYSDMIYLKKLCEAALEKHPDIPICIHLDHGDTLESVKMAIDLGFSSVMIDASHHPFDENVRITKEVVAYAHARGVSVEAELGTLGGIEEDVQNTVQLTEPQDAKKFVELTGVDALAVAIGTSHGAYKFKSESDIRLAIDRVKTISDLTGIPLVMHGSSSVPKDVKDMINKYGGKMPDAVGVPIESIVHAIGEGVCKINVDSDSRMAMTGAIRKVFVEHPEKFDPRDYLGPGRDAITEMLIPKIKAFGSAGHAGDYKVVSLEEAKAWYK
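Giardia FBPA (40 nM reagent) was preincubated 10 min at RT with compound (up to 57.5 uM final), then substrate plus GAPDH/TPI/NAD/arsenate coupling system with diaphorase/resazurin was added; resorufin fluorescence (525/598 nm) was read after 20 min.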
CHX counter: counter-screen for Shiga toxin inhibitors: cycloheximide protein synthesis inhibition; cell reporter, cycloheximide protein synthesis inhibition counterscreen; max response, %; hit rate 12% among 300,000; in the data active means max response mostly above about 13%, no sharp cut-off; inactive means mostly below about 14%; further: read at 38.3 µM for the half of the compounds with a filed dose; 0% is about no effect
* = called active by the depositor; . = no result shown; ! = not active in a repeat; [ ] = remark or other dose. Unless noted, the call rests on the fitted dose curve; in most records, active means well fitted curve in the direction sought with a large enough effect; inconclusive means small, poorly fitted or top-dose-only effect, or another doubt; inactive means no such curve, though single readings can be large; an effect the other way counts as inactive or inconclusive.

SMILES	TbPYK inhibitor	RE007 growth inh	LmPK inh	Shiga toxin inh	Giardia FBPA inh	CHX counter
CC(=O)c1cccc(NC(=O)CSCc2ccc(Br)cc2)c1	4.9%	16.0%	1.4%	-3.7	1.2%	-1.5
COc1ccc(-c2c(-c3ccc4c(c3)OCO4)noc2C)cn1	7.5%	-10.0%	-2.8%	66.7*	0.1%	24.8*
O=C(O)c1ccc(N/N=C/c2cc3ccccc3nc2Cl)cc1	-7.2%	-26.4%	-6.2%	83.6*	2.4%	37.8*
COc1ccc(-c2nc(N3CCN(S(=O)(=O)c4ccc(F)cc4)CC3)c3ccccc3n2)cc1	.	.	.	37.0	.	16.5
COc1ccc(/C=N/NC(=O)c2ccoc2C)cc1CN1CCN(c2ccc(F)cc2)CC1	10.6%	-6.8%	-2.5%	51.1*	18.2%	45.2*
COc1ccc(Br)c(Cn2c(C)c(C(=O)NCCC#N)sc2=O)c1	1.4%	1.8%[18.4 µM]	.	.	.	.
CCc1ccc(OC(C)c2nc(-c3ccc(-n4cccc4)cc3)no2)cc1 (configuration not stated)	1.0%	.	.	.	.	.
Cc1ccc(N=Nc2ccc3ccccc3c2O)cc1	-16.5%	-9.9%	-18.0%	.	-20.0%	43.5*
O=C(Cn1cnc2ccccc2c1=O)c1ccc(Cl)cc1	-2.1%	-10.3%	0.1%	120.3*	-2.6%	44.2*
COc1ccc(C(=O)N/N=C\c2ccoc2)cc1	-2.6%	9.8%	-8.1%	28.1	-2.8%	23.8
c1ccc2sc(NC3=NCN(CCN4CCOCC4)CN3)nc2c1	2.3%	-11.1%	1.5%	12.8	-1.0%	2.3
Cn1c(CCNC(=O)c2ccco2)nc2cc(NC(=O)c3ccccc3)ccc21	-4.8%	-13.2%	-4.2%	80.1*	.	36.2*
COc1ccccc1/C=N/NC(=Nc1ccc(C)cc1)c1nc2ccccc2s1	.	.	-1.1%	183.9*	0.0%	52.8*
COc1ccccc1-n1c(SCC(=O)N2CCCC2)nnc1-c1ccccc1	2.4%	17.0%	-5.5%	-1.6	-11.2%	-3.3
CS(=O)(=O)N(CC(=O)NCc1ccccc1)c1ccc(Cl)cc1	-2.4%	2.5%	-5.9%	-3.0	1.0%	3.3
CCN(CC)S(=O)(=O)c1ccc(NC(=O)c2ccc(N3CCCC3=O)cc2)cc1	-0.7%	-1.6%	.	.	.	.
CCOC(=O)C1(Cc2cccc(OC)c2)CCCN(C(=O)CCc2cccnc2)C1 (configuration not stated)	-4.3%	-2.4%	-0.1%	69.0*	1.8%	46.2*
CCCCCC(C)NC(=O)c1cc(S(=O)(=O)N2CCCCC2)ccc1N1CCOCC1 (configuration not stated)	0.0%	0.1%	.	.	.	.
CCOP(=O)(OCC)C(=Cc1cc(C(C)(C)C)c(O)c(C(C)(C)C)c1)P(=O)(OCC)OCC	.	.	.	-5.2	0.7%	-3.8
